Results on five molecules are retold here after PubChem BioAssay.

The test system of test [1] is Plasmodium falciparum Sir2 (PF13_0152, Sir2A). Description: pfSir2 binders on small-molecule microarrays, primary screen, biochemical, small-molecule microarray, 635 nm fluorescence (AID 1098).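 Also: score merges spot fluorescence intensity with its signal-to-noise ratio.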 The settings on record: small-molecule microarray binding, fluorescence 635 nm; higher = more signal.
Test [2] in a line: small-molecule microarray binders of probe aDKK1, primary screen, biochemical, biotinylated probe, 635/667 nm fluorescence (AID 1099).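 Also: score merges 667nm spot fluorescence with signal to noise across triplicate slides.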 To be noted: higher = more signal.
Test [3] in a line: small-molecule microarray binders of probe aCHRDL2, primary screen, biochemical, biotinylated probe, 635/667 nm fluorescence (AID 1100). The settings on record: higher = more signal.
Test [4] can be described thus: splicing luciferase reporter signal modulators, primary screen, spliceosome inhibition project, cell-based, HEK293, splice +/- reporter (AID 1101).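 Also: HEK293 cells carrying a splicing-competent luciferase reporter gene; test concentration not given here.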 The settings on record: luminescence, 24 h, higher = more signal, called active from +8 up or from −8 down. For orientation: A reporter such as luciferase makes a cellular process visible.
The target in test [5] is Fibroblast growth factor 10 (Homo sapiens) (UniProt O15520). Description: FGF10 binders on small-molecule microarrays, primary screen, biochemical, small-molecule microarray, 635 nm fluorescence (AID 1102). To be noted: FGF10 binding, fluorescence 635 nm, higher = more signal.
The test system of test [6] is glycogen synthase kinase-3 (GSK3A per assay name; protocol says GSK3B). The test is described as follows: GSK3 binders on small-molecule microarrays, primary screen, biochemical, small-molecule microarray, 635 nm fluorescence, GSK3A (AID 1103). Also: the record names both GSK3A and GSK3B. To be noted: small-molecule microarray binding, fluorescence 635 nm; higher = more signal.
Test [7] concerns the target Epidermal growth factor receptor (Homo sapiens) (UniProt P00533). The test is described as follows: EGFR binders on small-molecule microarrays, primary screen, biochemical, small-molecule microarray, 635 nm fluorescence (AID 1104).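 Also: score merges 667 nm emission intensity with spot signal to noise over triplicate slides.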 To be noted: EGFR binding, higher = more signal.
Test [8] deals with Follistatin-related protein 3 (Homo sapiens) (UniProt O95633). The test is described as follows: FSTL3 binders on small-molecule microarrays, primary screen, biochemical, small-molecule microarray, 635 nm fluorescence (AID 1105).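 Also: score merges emission near 667 nm and signal to noise per printed spot across three slides.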 The settings on record: FSTL3 binding, higher = more signal.
Test [9] has as its target Dickkopf-related protein 1 (Homo sapiens) (UniProt O94907). Description: DKK1 binders on small-molecule microarrays, primary screen, biochemical, small-molecule microarray, 635 nm fluorescence scan (AID 1106).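 Also: score merges emission near 667 nm with signal to noise over three replicate slides.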 To be noted: DKK1 binding, higher = more signal.
Test [10] concerns Inhibin beta A chain (activin A). The test is described as follows: INHBA (activin A) binders on microarrays, primary screen, biochemical, small-molecule microarray, 635 nm fluorescence scan (AID 1107).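 Also: mouse activin A protein probed at 4.33 µg/mL on printed slides; score merges bound-protein fluorescence near 667 nm with spot signal-to-noise.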 To be noted: small-molecule microarray binding, higher = more signal.
In test [11] the test system is Human papillomavirus type 1a protein E7 (residues 44-93). Description: HPV1a E7 fragment binders on microarrays, primary screen, biochemical, small-molecule microarray, residues 44-93, 635 nm fluorescence (AID 1108).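 Also: E7 fragment applied at 1 µg/mL in TBST for 1 h at 4 C; score combines spot fluorescence with its signal to noise ratio.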 The settings on record: small-molecule microarray binding, fluorescence 635 nm; higher = more signal.
Test [12] is described as follows: modulators of HCV replicon luciferase signal, primary screen, HCV replication inhibitor project, Huh7 cells, luciferase reporter (AID 1109).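 Also: huh7 hepatoma cells harbouring a luciferase neomycin HCV replicon reporter; luciferase luminescence as measure of HCV replicon replication; test concentration not given here.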 To be noted: 48 h, higher = more signal. For orientation: Replicon systems follow genome replication, usually without infectious particles.
Test [13] concerns the target Left-right determination factor 2 (Homo sapiens) (UniProt O00292). The test is described as follows: LEFTY2 binders on small-molecule microarrays, primary screen, biochemical, small-molecule microarray, 635 nm fluorescence scan (AID 1110). The settings on record: LEFTY2 binding, higher = more signal.
The target in test [14] is Calmodulin-1 (Homo sapiens) (UniProt P0DP23). Description: CALM1 binders on microarrays, EGTA buffer, profiling panel, biochemical, small-molecule microarray, Cy5-labelled CALM1 (AID 1111).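 Also: labelled calmodulin applied in Tris saline Tween buffer holding calcium plus EGTA and DTT.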 To be noted: Cy5-CALM1 binding fluorescence, higher = more signal.
Test [15] has the same target. The test is described as follows: calcium-bound CALM1 binders on microarrays, profiling panel, artefact control for SMM control-protein annotation, biochemical, small-molecule microarray, Cy5-labelled CALM1, plus calcium (AID 1112).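 Also: score merges spot fluorescence with signal to noise from triplicate slides.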 To be noted: Cy5-CALM1 binding fluorescence, higher = more signal.
A short description of test [16]: small-molecule microarray binders of probe aWnt5a, primary screen, biochemical, biotinylated probe, 635/667 nm fluorescence (AID 1113).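 Also: score merges 667 nm fluorescence intensity with signal-to-noise per printed feature.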 To be noted: higher = more signal.
Test [17] in a line: small-molecule microarray binders of probe aShh, primary screen, biochemical, biotinylated probe, 635/667 nm fluorescence (AID 1114).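 Also: probe is biotin-labelled aShh protein from a stem cell growth factor screen; measures binding of labelled protein to compounds printed on the slide; score merges feature fluorescence at 667 nm with signal-to-noise.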 To be noted: higher = more signal.
Test [18] in a line: small-molecule microarray binders of probe aNog, primary screen, biochemical, biotinylated probe, 635/667 nm fluorescence (AID 1115).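 Also: probe is biotinylated aNog protein used at 0.15 µg/mL for 1 h at 4 C; z-score combines 667 nm fluorescence of each spot with its signal to noise.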 The settings on record: higher = more signal.
Test [19] has as its target Torsin-1A-interacting protein 1 (Homo sapiens) (UniProt Q5JTV8). Description: LAP1 binders from COS7 cell lysate, primary screen, small-molecule microarray, 635/667 nm fluorescence (AID 1116). To be noted: COS7-hLAP1 lysate binding, 635 nm fluorescence, higher = more signal.
Test [20] deals with Alpha-bungarotoxin (Bungarus multicinctus) (UniProt P60615). The test is described as follows: alpha-bungarotoxin binders on microarray, profiling panel, artefact control for SMM control protein annotation, biochemical, small-molecule microarray, Alexa647 label, 635/667 nm fluorescence (AID 1117). The settings on record: alpha-BTX-A647 binding fluorescence, higher = more signal.

Active and inactive are the calls of the source.

Sequence of Alpha-bungarotoxin (Bungarus multicinctus) (P60615 whole entry, looked up): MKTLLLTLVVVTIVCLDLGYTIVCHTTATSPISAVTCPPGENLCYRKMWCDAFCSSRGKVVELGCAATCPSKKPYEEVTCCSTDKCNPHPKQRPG
Sequence of Torsin-1A-interacting protein 1 (Homo sapiens) (Q5JTV8 whole entry, looked up): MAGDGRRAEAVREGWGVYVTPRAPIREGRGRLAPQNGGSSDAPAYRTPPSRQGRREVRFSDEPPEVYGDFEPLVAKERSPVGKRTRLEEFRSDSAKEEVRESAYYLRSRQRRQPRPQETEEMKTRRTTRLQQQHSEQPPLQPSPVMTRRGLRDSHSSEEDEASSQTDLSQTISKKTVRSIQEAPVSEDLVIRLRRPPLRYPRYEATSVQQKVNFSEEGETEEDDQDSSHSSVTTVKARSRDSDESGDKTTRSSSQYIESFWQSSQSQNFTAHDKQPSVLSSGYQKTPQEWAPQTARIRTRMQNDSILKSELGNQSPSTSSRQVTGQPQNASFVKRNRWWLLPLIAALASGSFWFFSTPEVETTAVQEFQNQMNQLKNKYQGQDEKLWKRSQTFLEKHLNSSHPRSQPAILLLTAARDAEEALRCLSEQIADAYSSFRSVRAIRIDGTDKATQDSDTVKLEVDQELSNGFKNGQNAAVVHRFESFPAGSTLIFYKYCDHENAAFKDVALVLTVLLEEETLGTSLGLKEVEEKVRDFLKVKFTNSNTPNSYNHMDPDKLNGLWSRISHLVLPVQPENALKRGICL
Sequence of Epidermal growth factor receptor (Homo sapiens) (P00533 whole entry, looked up): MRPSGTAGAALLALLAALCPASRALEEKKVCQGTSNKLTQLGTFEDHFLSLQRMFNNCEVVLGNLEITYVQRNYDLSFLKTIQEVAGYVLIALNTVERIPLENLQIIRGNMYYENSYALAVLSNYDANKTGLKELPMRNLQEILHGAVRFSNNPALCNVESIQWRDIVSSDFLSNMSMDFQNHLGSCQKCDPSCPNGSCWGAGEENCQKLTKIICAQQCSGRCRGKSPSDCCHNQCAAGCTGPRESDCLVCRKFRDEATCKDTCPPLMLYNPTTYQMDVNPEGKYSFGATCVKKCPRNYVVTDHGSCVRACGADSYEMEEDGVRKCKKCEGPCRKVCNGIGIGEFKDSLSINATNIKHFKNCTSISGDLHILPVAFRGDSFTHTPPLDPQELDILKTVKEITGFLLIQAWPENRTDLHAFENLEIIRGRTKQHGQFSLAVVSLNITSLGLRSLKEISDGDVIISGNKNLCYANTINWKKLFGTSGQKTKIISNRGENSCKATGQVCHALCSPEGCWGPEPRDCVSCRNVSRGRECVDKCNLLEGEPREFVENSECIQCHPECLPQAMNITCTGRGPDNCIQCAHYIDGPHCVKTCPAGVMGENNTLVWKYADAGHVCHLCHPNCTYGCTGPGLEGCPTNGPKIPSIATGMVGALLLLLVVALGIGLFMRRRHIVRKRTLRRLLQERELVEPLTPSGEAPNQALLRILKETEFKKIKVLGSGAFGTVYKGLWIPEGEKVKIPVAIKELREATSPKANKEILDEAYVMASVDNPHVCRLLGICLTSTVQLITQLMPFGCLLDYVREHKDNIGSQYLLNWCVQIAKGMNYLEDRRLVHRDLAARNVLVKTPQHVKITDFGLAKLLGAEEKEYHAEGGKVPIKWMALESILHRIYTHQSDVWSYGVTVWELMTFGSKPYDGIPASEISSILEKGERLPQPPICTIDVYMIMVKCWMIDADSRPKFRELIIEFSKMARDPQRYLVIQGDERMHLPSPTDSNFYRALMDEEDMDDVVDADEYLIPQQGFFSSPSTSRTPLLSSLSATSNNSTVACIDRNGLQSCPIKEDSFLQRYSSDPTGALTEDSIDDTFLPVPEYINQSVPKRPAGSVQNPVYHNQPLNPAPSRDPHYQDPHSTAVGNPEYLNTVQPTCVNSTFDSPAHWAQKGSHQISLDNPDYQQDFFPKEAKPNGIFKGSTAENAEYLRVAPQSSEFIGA
Sequence of Fibroblast growth factor 10 (Homo sapiens) (O15520 whole entry, looked up): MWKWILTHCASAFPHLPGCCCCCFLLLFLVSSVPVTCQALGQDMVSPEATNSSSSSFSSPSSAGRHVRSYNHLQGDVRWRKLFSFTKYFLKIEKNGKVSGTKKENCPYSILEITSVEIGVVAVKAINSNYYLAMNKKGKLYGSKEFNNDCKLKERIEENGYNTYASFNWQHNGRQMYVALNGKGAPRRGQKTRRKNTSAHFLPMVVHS
Sequence of Dickkopf-related protein 1 (Homo sapiens) (O94907 whole entry, looked up): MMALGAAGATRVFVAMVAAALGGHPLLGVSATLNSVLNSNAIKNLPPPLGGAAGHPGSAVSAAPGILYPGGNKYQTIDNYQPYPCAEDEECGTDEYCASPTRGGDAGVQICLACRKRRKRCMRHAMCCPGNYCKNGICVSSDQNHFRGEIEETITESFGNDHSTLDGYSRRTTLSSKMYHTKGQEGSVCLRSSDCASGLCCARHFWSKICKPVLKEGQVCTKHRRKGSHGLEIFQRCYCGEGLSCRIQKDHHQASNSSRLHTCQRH
Sequence of Follistatin-related protein 3 (Homo sapiens) (O95633 whole entry, looked up): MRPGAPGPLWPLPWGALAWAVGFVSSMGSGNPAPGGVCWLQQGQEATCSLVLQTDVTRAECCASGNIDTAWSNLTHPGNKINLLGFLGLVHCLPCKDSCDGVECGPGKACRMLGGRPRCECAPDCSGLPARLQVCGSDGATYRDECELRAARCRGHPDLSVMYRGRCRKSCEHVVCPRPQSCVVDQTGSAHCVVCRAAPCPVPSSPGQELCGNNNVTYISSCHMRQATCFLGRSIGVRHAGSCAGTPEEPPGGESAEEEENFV
Sequence of Left-right determination factor 2 (Homo sapiens) (O00292 whole entry, looked up): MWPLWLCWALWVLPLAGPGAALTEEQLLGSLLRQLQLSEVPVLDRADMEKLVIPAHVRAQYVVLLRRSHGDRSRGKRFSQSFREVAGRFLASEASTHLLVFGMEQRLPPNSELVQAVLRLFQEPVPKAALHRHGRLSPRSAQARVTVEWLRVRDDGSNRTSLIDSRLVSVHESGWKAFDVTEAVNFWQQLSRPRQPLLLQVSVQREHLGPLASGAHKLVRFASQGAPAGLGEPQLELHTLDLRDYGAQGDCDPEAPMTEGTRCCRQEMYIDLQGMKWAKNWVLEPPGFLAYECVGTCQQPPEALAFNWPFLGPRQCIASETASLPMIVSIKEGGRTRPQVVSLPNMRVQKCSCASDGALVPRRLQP

For `Cc1cc(C)c(C(O)C2C=CC3C(=O)N(c4ccccc4)C(=O)C3N2Nc2ccc(C#N)cc2)c(C)c1` (stereo not given), the composite z-score in test [1] stood at 0.586; in [2] it was 1.05; in test [3], 1.24; in [5], 1.27; in test [6], 1.22; in test [7] it was 0.283. Besides, the composite z-score is 1.22 in [8]; -0.0911 in test [9]; 0.7 in test [10]; 0.486 in test [11]; 0.219 in test [13]; 2.56 in [14]. For the same molecule, the composite z-score in [15] is 1.17; in [16], 0.0894; in test [17], -0.0793; in [18] it was 1.97; in test [19] it was 0.922; in [20], 1.79. The z-score in test [4] was 0.757 (inactive); in test [12], -0.111.
For `Cc1ccc(S[C@]2(C(=O)NC3CC3)CC(=O)N(Cc3ccccc3)[C@@H]2c2ccc(CO)cc2)cc1`, the composite z-score was 0.325 in test [1]; 0.224 in [2]; 0.892 in test [3]; -0.829 in test [5]; -0.414 in test [6]; -0.679 in [7]. For the same molecule, the composite z-score was -0.217 in test [8]; 0.539 in test [9]; 0.194 in [10]; -0.269 in [11]; -1.19 in test [13]; -0.274 in [14]. Besides, the composite z-score was 0.176 in test [15]; -0.197 in test [16]; -0.237 in test [17]; 0.314 in test [18]; 1.39 in test [19]; 0.848 in test [20]. The z-score in test [4] is -0.61 (inactive); in test [12], -0.921.
For the molecule `COC(=O)c1ccc(C(O)C2C=CC3C(=O)N(C)C(=O)C3N2NC(=O)OC(C)(C)C)o1` (stereo not given), the composite z-score in test [1] came out at 0.66; in [2], 0.49; in test [3] it was 0.266; in test [5], 0.558; in test [6], 0.483; in test [7] it was 0.557. In addition, the composite z-score in test [8] was 0.622; in [9] it was -0.0526; in test [10], 0.399; in test [11], 0.703; in test [13], 0.432; in test [14], 0.81. The composite z-score was -0.493 in test [15]; 0.112 in [16]; -0.0904 in test [17]; 0.672 in test [18]; 2.02 in [19]; 0.977 in [20]. In addition, the z-score is 1.26 (inactive) in [4] and -0.104 in test [12].
For `COc1ccc(CCN2C(=O)[C@@]3(Cc4ccccc42)c2ccccc2C(=O)N(Cc2ccccc2Cl)[C@H]3c2ccc(CO)cc2)cc1`, the composite z-score in [1] is 1.14; in [2] it was 0.546; in test [3], 0.929; in test [5], -0.202; in test [6] it was -1.01; in test [7], -1.12. Moreover, the composite z-score in test [8] is -0.61; in test [9] it was -0.695; in test [10] it was 0.38; in [11], -0.782; in test [13], -0.622; in test [14] it was 0.102. In addition, the composite z-score in test [15] was 0.45; in [16] it was -0.176; in test [17] it was -0.138; in [18] it was -0.272; in test [19] it was 0.0577; in test [20], 0.0121. For the same molecule, the z-score in [4] was -0.0194 (inactive); in [12] it was 0.0889.
Turning to `CN1C(=O)C2C=CC(C(O)c3ccccn3)N(Nc3ccccc3)C2C1=O` (stereo not given), the composite z-score in test [1] amounted to 0.427; in test [2] it was 0.257; in test [3] it was 0.276; in test [5], 0.3; in [6], 0.422; in [7] it was 0.389. For the same molecule, the composite z-score in [8] is 0.157; in test [9] it was -0.0961; in test [10], 1.05; in [11], 0.409; in test [13] it was 0.129; in [14], -0.163. For the same molecule, the composite z-score in test [15] is -0.408; in test [16], -0.0647; in test [17] it was 0.318; in [18], 0.266; in test [19], 0.353; in test [20], 0.476. Moreover, the z-score in test [4] is 0.782 (inactive); in test [12], 0.0435.
